Source: PubChem BioAssay AID1628 (Sanford-Burnham Center for Chemical Genomics, 2009)
The campaign covered roughly 190,000 compounds. About 930 (0.49%) were called active.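 Rule for the calls: active = z-score of insulin promoter reporter brightness in nuclei below -3 at 5 µM, with at least 500 cells counted; inconclusive = wells with under 500 cells, flagged as toxic or sparse; inactive = the rest.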 Some of the results follow. Potency and affinity values are given separately.

Assay: insulin promoter down-regulators in MIN6 cells, imaging, high-content screening, mouse beta cells (AID 1628)
Conditions: MIN6 insulin promoter GFP reporter, at 5 µM, active compounds read low

z-score, inactive:
O=C1c2cccnc2C(=O)N1Cc1ccco1 2.51
CCOc1ccccc1NC(=O)C1CCN(S(=O)(=O)c2ccc(OC)c(OC)c2)CC1 0.9
CC(=O)c1ccc2cccc3c2c1N=CN3C 3.38
COC(=O)Cc1c(C)nc2nc(NCc3ccccc3OC)[nH]n2c1=O 4.27
Cc1cccc(NC(=O)Cn2cc([N+](=O)[O-])cn2)n1 2.86
O=C(CSc1ccccn1)Nc1cccc2ccccc12 2.55
NC(CO)C(O)c1ccc([N+](=O)[O-])cc1 (centres undefined) -0.09
Cc1ccc(N2C(=O)C3C(C(=O)c4ccccc4)=NN(c4ccccc4)C3C2=O)cc1 (centres undefined) 3.17
O=C(c1cccs1)c1no[n+]([O-])c1C(=O)c1cccs1 3.78
COc1cccc(-n2nnc3c(=O)n(CC(=O)OCc4ccccc4)cnc32)c1 1.01
N#C/C(=C/c1ccc(N2CCCCCC2)o1)c1ccc(Cl)cc1 16.2
COc1ccc(N2C(=O)CCC(C(=O)NCCCN3CCC(C)CC3)C2c2ccc(OC)c(OC)c2)cc1 (centres undefined) 4.36
C[n+]1cc(C(=O)N2CCCCC2)ccc1/C=C/c1c[nH]c2ccccc12 3.95
COC(=O)c1cc(NC(=O)c2ccccc2)c(=O)oc1/C=C/Nc1ccc(Oc2ccccc2)cc1 10.8
NCCc1nnc(SCc2ccccc2F)o1 1.04
O=C(COC(=O)c1ccco1)Nc1ccc2c(c1)OCCO2 0.45
COc1ccc(CC(=O)NNC(=S)Nc2ccccc2)cc1Cl 2.56
CCOC(=O)N1CCC(NC2CCCCCCC2)CC1 0.8
CN1/C(=C\C=C2/C(=O)Oc3ccccc3C2=O)C(C)(C)c2ccccc21 8.51
CCOc1cc2[nH]c(=S)n(CCCN(CC)CC)c(=O)c2cc1OCC 0.51
Cc1c2ccccc2nc2c(F)c(NC(C)C)c(F)c(F)c12 9.6
Cc1ccc(NC2=NCC(=O)N2C2CCCC2)c(C)c1 0.57
Cc1nc2c(oc3ccccc32)c(=O)o1 4.23
Cc1ccccc1OCC(=O)OC1CCN(C)CC1 8.59
O=[N+]([O-])c1ccc(C2=NN(c3ccccc3)C(c3ccco3)C2)cc1 (centres undefined) 16.5
Nc1c(C(=O)Nc2nc3ccccc3s2)sc2nc(-c3cccs3)ccc12 5.64
N#C/C(=C\c1ccc(N2CCOCC2)o1)c1nc2ccccc2[nH]1 8.22
CCCN1C(=O)/C(=C\C=C2\N(CC)c3ccccc3C2(C)C)SC1=S 17.2
CC1=C(C(=O)Nc2ccc(F)cc2)C(c2ccncc2)C2=C(CCCC2=O)N1 (centres undefined) 1.21
CC1CN(S(=O)(=O)c2ccc(C(=O)Nc3sc4c(c3C(N)=O)CCN(C)C4)cc2)CC(C)O1 (centres undefined) 11
COc1ccc(OCCn2cc(/C(N)=N/O)c3ccccc32)cc1 3.09
CCC(C)NS(=O)(=O)c1ccc(OCC(=O)N2CCC(C)CC2)cc1 (centres undefined) 0.84
COc1ccc2nc(SCC(=O)Nc3c(C)cccc3C)[nH]c2c1 3.26
O=C(NCCN1CCCC1)C1(S(=O)(=O)c2ccc(Cl)cc2)CC1 3.06
COc1ccc(CN=Cc2[nH]c3ccc(Br)c(Cl)c3c2O)cc1 8.49
CC1CCCN(c2nc3c(c(=O)n(C)c(=O)n3C)n2CCSc2nc3ccccc3s2)C1 (centres undefined) 3.19
Cc1cc(N2CCOCC2)ccc1/C=C1/SC(=O)NC1=O 1.71
Cc1cc(=O)oc2cc(OCC(=O)OCC(=O)NC3CC3)ccc12 3.8
COc1ccc(OC)c(-n2c(=S)[nH]c3c(sc(=S)n3-c3ccccc3)c2=O)c1 5.22
O=C(CN(C1CCCCC1)S(=O)(=O)c1ccccc1)NCc1ccco1 0.65

z-score, active:
CCn1cc(C(=O)O)c(=O)c2cnc(N3CCN(C(=O)Nc4cccc5ccccc45)CC3)nc21 -5.9
CCOC(=O)C1=C(N2CCCCC2)c2cc3c(n2C1=O)CCCC3 -3.42
Cc1csc(SCC(=O)Nc2cccc3nsnc23)n1 -3.34
CC1(C)Cc2c(C#N)c(SCCOc3ccccc3)nc(N3CCOCC3)c2CO1 -3.51
CC(C)N=c1scc(-c2ccco2)n1/N=C/c1ccc(O)c(O)c1 -5.1
CCn1ncc(C2=NOC(C(=O)Nc3cccc(C(C)=O)c3)C2)c1C (centres undefined) -3
Cc1ccccc1NC(=O)/C(=C\c1cccs1)NC(=O)c1ccco1 -5.39
CCC(=O)Oc1ccc(C(=O)Nc2c[nH]c(=O)[nH]c2=O)cc1 -5
Cc1cc2oc(=O)cc(CN3CCN(C/C=C/c4ccccc4)CC3)c2cc1O -3.48
O=C(c1ccc2c(c1)OCO2)N1CCCC(c2ccccc2)C1 (centres undefined) -3.99
COc1cccc(-c2nc(N3CCCCC3C)c3ccccc3n2)c1O (centres undefined) -3.15
COc1ccc(-c2nn(-c3ccccc3)cc2/C=C(\C#N)S(=O)(=O)c2ccccc2)cc1OC -4.08
Cc1cccc(Cn2c(NCCO)nc3c2c(=O)n(C)c(=O)n3C)c1 -9.37
O=C(Nc1nc(-c2cccs2)cs1)c1ccc(Cl)s1 -3.6
Cc1nc2[nH]c(=O)c3c(n2n1)NC1=C(C(=O)CC(C)(C)C1)C3c1ccccc1 (centres undefined) -4.42
Clc1ccc(CSc2nnc(/C=C/c3ccccc3)o2)cc1 -4.41
CCOC(=O)CSC1=C(C#N)C(c2ccc(C)s2)CC(=O)N1 (centres undefined) -3.15
C=CCN1C(=O)C(O)(CC(=O)c2ccc(OC)cc2OC)c2cc(Br)ccc21 (centres undefined) -4.05
NCCCC[C@@H]1NC(=O)[C@H](CCC(=O)O)NC(=O)c2cc([N+](=O)[O-])cc(I)c2NCC[C@@H](C(N)=O)NC1=O -4.01
COc1ccc(N2CCN(C(=O)C3CCC(Cn4c(=S)[nH]c5ccccc5c4=O)CC3)CC2)cc1 (centres undefined) -3.35
Cc1cn(S(=O)(=O)c2ccc(Br)c3ccccc23)cn1 -4.36
COC(=O)c1[nH]c2ccc(C)cc2c1NC(=O)CCN1CCN(Cc2ccc3c(c2)OCO3)CC1 -3.87
Cc1ccc2[nH]c3c(N4CCCCCC4)ncnc3c2c1 -3.59
NC(=S)N/N=C/c1cccc(O)c1O -5.73
